This is part of a sample that, as a whole, favours compounds with a hit. Of some 79,000 tested, about 15% had one in any assay. A number with no mark means an inactive call. Activity calls are given as the source filed them. Rule as the data show it: active = growth inhibition above about 70%; inactive = the rest.
How the values were obtained:
[1] = NCI Yeast Anticancer Drug Screen. Data for the rad50 strain (AID 155);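 also: 0% = growth of vehicle-only cultures of the same strain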; settings: S. cerevisiae rad50 strain growth inhibition, stronger effect = higher value
How it was run: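 Relative growth inhibition (compound vs vehicle) was measured in yeast with a defined repair-gene alteration.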

[2] = NCI Yeast Anticancer Drug Screen. Data for the mec2-1 strain (AID 157); settings: S. cerevisiae mec2-1 strain, stronger effect = higher value
How it was run: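 Vehicle-treated cultures served as reference for growth inhibition of compound-exposed mec2-1 yeast.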

[3] = NCI Yeast Anticancer Drug Screen. Data for the sgs1 mgt1 strain (AID 161);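 also: 0% = growth of cultures given vehicle only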; settings: S. cerevisiae sgs1 mgt1 strain, stronger effect = higher value
How it was run: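 Genetically altered yeast, compound exposure, growth inhibition relative to vehicle.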

[4] = NCI Yeast Anticancer Drug Screen. Data for the cln2 rad14 strain (AID 165);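 also: 0% = growth equal to vehicle treated cultures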; settings: S. cerevisiae cln2 rad14 strain, stronger effect = higher value
How it was run: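 Each compound was tested on cln2 rad14 yeast. Inhibition of growth was calculated against vehicle-exposed controls.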

[5] = NCI Yeast Anticancer Drug Screen. Data for the bub3 strain (AID 167); settings: S. cerevisiae bub3 mutant strain, stronger effect = higher value
How it was run: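 Screening used yeast with an engineered genetic alteration affecting cell cycle control. Compound-exposed cultures were compared with vehicle cultures, and reduced growth was taken as inhibition.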

[6] = NCI Yeast Anticancer Drug Screen. Data for the mlh1 rad18 strain (AID 175); settings: S. cerevisiae mlh1 rad18 strain growth inhibition, stronger effect = higher value
How it was run: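 Vehicle-treated cultures served as the reference for growth inhibition in a yeast strain carrying DNA damage repair alterations exposed to each compound.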

[7] = at 5.0 µM (retest, dose inferred, filed as 0.5)
[8] = at 50.0 µM (retest, dose inferred, filed as 5.0)

Compound	growth inhibition [1, 7]	growth inhibition [1, 8]	growth inhibition ([1]; at 50.0 µM)	growth inhibition [2, 7]	growth inhibition [2, 8]	growth inhibition ([2]; at 50.0 µM)	growth inhibition [3, 7]	growth inhibition [3, 8]	growth inhibition ([3]; at 50.0 µM)	growth inhibition [4, 7]	growth inhibition [4, 8]	growth inhibition ([4]; at 50.0 µM)	growth inhibition [5, 7]	growth inhibition [5, 8]	growth inhibition ([5]; at 50.0 µM)	growth inhibition [6, 7]	growth inhibition [6, 8]	growth inhibition ([6]; at 50.0 µM)
CC1=CC(c2c(O)cc(O)c(C(=O)CCc3ccccc3)c2O)C(C(C)C)CC1 (configuration not stated)	11%	88% (active)	70.8% (active)	10%	85% (active)	83% (active)	1%	91% (active)	80% (active)	3%	87% (active)	79.2% (active)	21%	96% (active)	76% (active)	8%	76% (active)	82.2% (active)
O=[N+]([O-])c1cccc(C=Nc2ccccc2O)c1	22%	34%	63.1%	12%	31%	41.8%	13%	35%	52.7%	-4%	7%	17.6%	23%	82% (active)	76% (active)	24%	48%	70.8% (active)
c1ccc2c(c1)-c1cccc3cncc-2c13	45%	62%	90.7% (active)	52%	53%	92.6% (active)	19%	98% (active)	92.6% (active)	69%	99% (active)	90.9% (active)	53%	99% (active)	91.2% (active)	33%	52%	91.2% (active)
Cc1c2ccccc2c(CO)c2cc(F)c3ccccc3c12	71% (active)	98% (active)	71.5% (active)	95% (active)	99% (active)	34%	97% (active)	99% (active)	84.2% (active)	87% (active)	98% (active)	31.9%	91% (active)	98% (active)	85% (active)	95% (active)	98% (active)	92.7% (active)
O=C(O)c1ccccc1C(c1ccccc1)c1ccccc1	15%	62%	44.4%	-8%	44%	65.2%	26%	71% (active)	85.8% (active)	13%	84% (active)	74.3% (active)	25%	79% (active)	75.3% (active)	6%	84% (active)	67%
CCc1cc2nc3c(=O)[nH]c(=O)nc-3n(CCN(CCO)CCO)c2cc1CC	5%	3%	41%	10%	27%	30.6%	2%	15%	55%	2%	-6%	37%	2%	-7%	18.1%	2%	7%	81.9% (active)
COP(=O)(OC)OCC1OC(n2cnc3c(N)ncnc32)C(O)C1O (configuration not stated)	-2%	-2%	96.5% (active)	2%	2%	95.9% (active)	0%	-2%	94.5% (active)	4%	4%	89.7% (active)	-1%	-4%	96.2% (active)	-3%	-5%	97.3% (active)
CCCCCCCCCCCCCCCCCCOC(=O)C(N)Cc1ccccc1 (configuration not stated)	-1%	-9%	-7.3%	-2%	-5%	10.1%	0%	-6%	11.1%	-6%	-4%	-7.75%	-2%	-3%	-5.85%	-3%	-8%	5.5%
Nc1cc2c(cc1/C=C(\C(=O)O)c1ccccc1)OCO2	-1%	-4%	52.2%	-11%	-8%	-8.75%	-5%	-8%	56%	-4%	9%	-24.6%	-6%	2%	-5.95%	-3%	-2%	15.2%
Cc1cccc(C)c1N=Nc1c(C)nc(N)nc1-c1ccccc1	0%	88% (active)	96.8% (active)	12%	95% (active)	96.4% (active)	5%	96% (active)	95.5% (active)	-4%	90% (active)	94.3% (active)	-7%	93% (active)	96.3% (active)	-4%	91% (active)	95.3% (active)
NC(c1ccccc1)P(=O)(OCc1ccc([N+](=O)[O-])cc1)OCc1ccc([N+](=O)[O-])cc1 (configuration not stated)	15%	15%	57.2%	-4%	-4%	33.6%	-3%	-3%	72.3% (active)	11%	11%	35.6%	6%	6%	36.9%	14%	14%	33.4%
Cc1c(C(=O)O)nc(C(Br)(Br)Br)[nH]c1=O	6%	8%	54.2%	20%	17%	4.85%	2%	26%	71.3% (active)	1%	0%	14.7%	4%	2%	1.5%	6%	27%	53%
CC1N(O)C(c2ccccc2)C(c2ccccc2)=[N+]1[O-] (configuration not stated)	16%	25%	-5.7%	11%	14%	-26.9%	16%	26%	-20.4%	22%	17%	8.8%	22%	26%	-20.9%	13%	22%	-37.4%
COC(C(=O)O)c1ccccc1 (configuration not stated)	-1%	9%	75% (active)	-1%	-3%	8.9%	-2%	-2%	74.8% (active)	1%	-5%	-1.95%	-2%	1%	47.1%	-3%	0%	79.5% (active)
CSc1cc(N)nc(N)n1	3%	-4%	73% (active)	3%	2%	79.3% (active)	4%	14%	80.3% (active)	1%	3%	83.2% (active)	1%	-3%	38.9%	2%	-6%	93.4% (active)
CCC1(CC(=O)O)OCCc2c1[nH]c1c(C)c(Cl)ccc21 (configuration not stated)	10%	99% (active)	95.7% (active)	1%	99% (active)	98.1% (active)	2%	97% (active)	97.8% (active)	-2%	96% (active)	97.2% (active)	-4%	96% (active)	95.8% (active)	-1%	97% (active)	97.5% (active)
CCCCOC(c1ccccc1)N1CCCCC1 (configuration not stated)	0%	6%	28.8%	0%	11%	-10.7%	-3%	6%	35.8%	-3%	-12%	-13.6%	-4%	-4%	4.15%	-4%	-3%	7.35%
O=C(O)CN(CC(=O)O)C1CCCCC1N1CC(=O)OC(=O)C1 (configuration not stated)	35%	35%	74.3% (active)	17%	17%	81.1% (active)	26%	26%	75% (active)	3%	3%	64.3%	-7%	-7%	80.3% (active)	25%	25%	76% (active)
CS(=O)(=O)OCCN(CCOS(C)(=O)=O)c1ccc(C=Nc2cc(Br)c(O)c(Br)c2)c(Cl)c1	3%	70% (active)	67.7%	29%	39%	36.8%	3%	80% (active)	82.5% (active)	5%	45%	10.2%	-3%	96% (active)	40.3%	8%	91% (active)	85.8% (active)
